# From PubChem BioAssay (NCI)
# Where “and” joins values, the source holds several entries; their conditions need not be identical. Identical values can stand only once. About 83,000 compounds went through this panel and 20% of them were active in at least one assay; those are over-represented in the sample as a whole.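 Interpretation: 100, growth as untreated; towards 0, rising growth inhibition; 0, no net growth; 0 to -100, cell death. Compounds scoring below 10 were considered active.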 Calls of active or inactive are those of the source.
# Test system: UACC-62 melanoma
# Experiment: NCI-60 one-dose screen, 48 h (100 = growth as untreated, 0 = no growth, -100 = all killed)
# Settings: 10 µM unless noted
row,SMILES,growth
1,O=Cc1ccc(-c2ccc(-c3ccc(CO)s3)o2)s1,-65% [100 µM] (active) and -100% [100 µM] (active)
2,CC1=CC[C@@H]2[C@@H](CC[C@@]2(C)O)C(C)(C)[C@H]1CC[C@@H]1[C@@]2(C)CCC(=O)C(C)(C)O[C@@H]2CC[C@]1(C)O,-76.1% [100 µM] (active) and -100% [100 µM] (active)
3,O=C(CCc1ccccc1)ON1C(=S)NC(c2ccccc2)(c2ccccc2)C1=S,-47.5% [100 µM] (active) and -5.8% [100 µM] (active)
4,CCOC(=O)C1C(C(C)C)C2(C#N)C(=N)OC1(C)C2(C#N)C#N (centres undefined),-51.6% [100 µM] (active) and -86.9% [100 µM] (active)
5,O=C(/C=C/c1ccccc1)CCC1C(=O)c2ccccc2C1=O,41.6% [100 µM] (inactive) and 19.1% [100 µM] (inactive)
6,C=C1C(=O)OC2CC3(C)CCCC(C)C3=CC12 (centres undefined),-100% [100 µM] (active) and -93.9% [100 µM] (active)
7,O=C(O)CCCOc1cc(-c2ccccc2F)nc2cc3c(cc12)OCO3,11.6% [100 µM] (inactive) and -54.7% [100 µM] (active)
8,C=c1c2ccccc2oc2nc3[nH]c(N)c(C#N)c(N)c3c(=N)c12,44.5% [100 µM] (inactive) and 0.738% [100 µM] (active)
9,Cc1ccc(/C=N/Nc2cc(C)c3cccc(C)c3n2)s1,-91.7% [100 µM] (active) and -100% [100 µM] (active)
10,C=CCO/N=C/c1cc(NC(=S)c2ccoc2C)ccc1Cl,-98.8% [100 µM] (active) and -100% [100 µM] (active)
11,C=C1C(=O)OC2CC1C(OC(=O)/C=C/c1ccccc1)C/C(C)=C/CC/C(C)=C/CCC2(C)O (centres undefined),-95.6% [100 µM] (active) and -90.1% [100 µM] (active)
12,On1c(-c2ccccc2)nc2ccccc2c1=S,-68.5% [100 µM] (active) and -97.5% [100 µM] (active)
13,CC1=C(Cl)C[C@@H](/C(C)=C\Cl)O[C@@]1(O)C(Br)Br,70.8% [100 µM] (inactive) and -44.8% [100 µM] (active)
14,COc1ccc2nc3c4c(nccc4c2c1)-c1ncccc1C3=O,-95.8% [50 µM] (active) and -100% [50 µM] (active)
15,C=C1C(=O)C2=CC1CCC(=O)C1(C)CCC(OC(C)=O)C(C)(C)C1CC2O (centres undefined),-95.4% [100 µM] (active) and -100% [100 µM] (active)
16,CC1OC(OC2C(OC3CCC4(C)C(CCC5(C)C4CC=C4C6CC(C)(C)CCC6(C(=O)O)CCC45C)C3(C)CO)OCC(O)C2O)C(O)C(O)C1O (centres undefined),-94% [100 µM] (active) and -96.7% [100 µM] (active)
17,COc1c(/C=C/C=O)cc2c(c1OC)OCO2,-90.2% [100 µM] (active) and -97.4% [100 µM] (active)

row,SMILES,growth
1,C=C(C)C1CC2(C)C(C)CC(O)CC2C(OC(=O)C=C(C)C)C1O (centres undefined),9.73% [100 µM] (active) and 41.9% [100 µM] (inactive)
2,C[C@@H]1CCC([C@@H](C)[C@H]2CC[C@H]3[C@@H]4CC[C@H]5C[C@@H](O)CC[C@]5(C)[C@H]4CC[C@]23C)=NC1,-45.8% [100 µM] (active) and -54.1% [100 µM] (active)
3,COc1ccc2c(c1)C(OC)C1c3c(cc4c(c3-2)OCO4)CCN1C (centres undefined),-93.1% [100 µM] (active) and -89.5% [100 µM] (active)
4,COc1ccc(OC)c(Cc2cnc3nc(N)nc(N)c3c2C)c1,1.25% [100 µM] (active) and -100% [100 µM] (active)
5,N=C1C(=N)c2ccccc2-c2ccccc21,53.6% [100 µM] (inactive) and -56.4% [100 µM] (active)
6,CC1(C)CCC[C@]2(C)[C@@H](C=O)C(C=O)=CC[C@@H]12,-87.9% [100 µM] (active) and 4.13% [100 µM] (active)
7,COc1ccc2c(c1)C(N)=C(c1ccccc1)C2=O,80.5% [100 µM] (inactive) and 28.2% [100 µM] (inactive)
8,Cc1ccc(NC(=S)C#N)cc1Cl,-35.5% [100 µM] (active) and -95.7% [100 µM] (active)
9,Cc1cc(O)c2c(c1)C(=O)C(c1c(C)cc3c(c1O)C(=O)C1OC1C3=O)=CC2=O (centres undefined),-91.9% [100 µM] (active) and -93.6% [100 µM] (active)
10,CC1=CC[C@@H]2[C@@H](CC[C@@]2(C)O)C(C)(C)[C@H]1CC[C@@H]1[C@@]2(C)CC[C@@H](O)C(C)(C)O[C@@H]2CC[C@]1(C)O,-81.4% [100 µM] (active) and -96.9% [100 µM] (active)
11,C=C(CO)C(=O)OC1CC(=C)C2CC(O)C(C)C2C2OC(=O)C(=C)C12 (centres undefined),60.1% [100 µM] (inactive) and -100% [100 µM] (active)
12,CCOC(=O)COc1cc(-c2ccccc2F)nc2cc3c(cc12)OCO3,69.3% [100 µM] (inactive) and 35.8% [100 µM] (inactive)
13,CC1(C=O)CCC23COC4(CCC5C6(C)CCC(OC7OCC(OC8OC(CO)C(O)C(OC9OC(CO)C(O)C(O)C9O)C8OC8OCC(O)C(O)C8O)C(O)C7OC7OC(CO)C(O)C(O)C7O)C(C)(C)C6CCC5(C)C4(C)CC2O)C3C1 (centres undefined),-69% [100 µM] (active) and -57.3% [100 µM] (active)
14,CC1=C(C2=C(C)C(=O)C(=O)c3cc(C)ccc32)c2ccc(C)cc2C(=O)C1=O,-92.5% [100 µM] (active) and -100% [100 µM] (active)
15,COC(=O)[C@]1(C)CCC[C@@]2(C)[C@@H]3C[C@@H]4[C@H]5C[C@@]3(CC[C@@H]21)C[C@@]45C,-98.2% [100 µM] (active) and -85.1% [100 µM] (active)
16,CN1CCc2cc3c(c4c2C1C(O)c1ccccc1-4)OCO3 (centres undefined),-88.3% [100 µM] (active) and -88.4% [100 µM] (active)
17,COc1ccc(Nc2nc3ccc(C(F)(F)F)cc3nc2C(=O)O)cc1,-46.2% [100 µM] (active) and -91.5% [100 µM] (active)
